The structures appear in SMILES notation. This is part of a sample that, as a whole, favours compounds with a hit. Of some 83,000 tested, about 20% had one in any assay.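 Percent growth is the endpoint: 0 to 100 indicates growth inhibition (40 means 60% inhibition), 0 means no net growth, and negative values indicate cell death.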 Activity calls are given as the source filed them. Rule for the calls: active = growth percent below 10; inactive = the rest.

In the assay the test system is PC-3 prostate. The experiment in a line: NCI-60 one-dose screen, 48 h (100 = growth as untreated, 0 = no growth, -100 = all killed). The conditions noted are these: 10 µM unless noted.
As to `O=C(Nc1ccc2c(c1)OCO2)C(=O)c1c[nH]c2cc(F)ccc12`, the growth was 63.8% (inactive).
For `O=C(Nc1cccc(-n2cc(-c3ccncc3)c(-c3ccc(Cl)c(O)c3)n2)c1)Nc1cc(C(F)(F)F)cc(C(F)(F)F)c1` the value was -32.4% (active); for `N/C(=N\C(N)=N\c1nc2ccccc2s1)c1ccncc1`, 73.9% (inactive).
For `O=S(=O)(NCCNc1nccc(-c2c(-c3cccc(O)c3)nc3sccn23)n1)c1ccc(F)cc1` the value was 65.7% (inactive).
`CN1C(=O)N(C)C2C1NN=c1s/c(=C\c3cccnc3)c(=O)n12` (centres undefined): the growth is 65.9% (inactive).
In the case of `CN1CCN(Cc2ccc(NC(=O)c3cncc(C#Cc4cnc(N)c5ccncc45)c3)cc2C(F)(F)F)CC1`, the growth was 25.5% (inactive).
In the case of `O=C(Nc1ccncc1)C(=O)c1cn(S(=O)(=O)c2ccc(Br)cc2)c2ccccc12` it was 68.4% (inactive).
For `CN(C)CCCN(c1nc(C(Cl)(Cl)Cl)ns1)c1nc(C(Cl)(Cl)Cl)ns1` the value was 22.2% (inactive).
In the case of `COc1ccc(-c2nc3sc(-c4cc(OC)c(OC)c(OC)c4)nn3c2/C=C2/C(=O)Nc3ccc(F)cc32)cc1` it was -25% (active); in that of `Cc1ccc(S(=O)(=O)NCCNc2cc(-c3cn(C(C)(C)C)nc3-c3cccc(O)c3)ccn2)cc1`, 46.7% (inactive); in that of `COc1cccc(/C=C2\Oc3cc(OCCCN4CCCC4)ccc3C2=O)c1`, 69% (inactive).
Turning to `COc1ccc(Nc2[nH]n3c(=O)cc(-c4ccccc4)nc3c2C(=O)Nc2ccc(C)cc2)c(OC)c1`, the growth was 76.9% (inactive).
Consider `Cc1ccc(S(=O)(=O)c2nc(-c3ccccc3)oc2S(C)(=O)=O)cc1`, for which the growth is 84% (inactive).
For `O=[N+]([O-])c1cccc(-c2nc3sccn3c2-c2ccnc(NCCCNS(=O)(=O)c3ccc(Cl)cc3)n2)c1` the value was 28.1% (inactive); for `CCC(=O)Oc1ccc(/C(=C(/C)Cc2cccc(OC)c2)c2ccc(OCCN(C)C)cc2)cc1`, 85.5% (inactive); for `COc1ccc(N2CCN(Cc3cc(C(=O)/C=C/c4c[nH]c5ccccc45)ccc3O)CC2)cc1`, 88.3% (inactive).
Take `COc1ccc(-c2nc(/C=C3/C(=O)Nc4ccc(F)cc43)c3ccccn23)cc1`: the growth was 108% (inactive).
In the case of `CCN(CC)c1ccc(/C=C2\Oc3ccc(O)c(I)c3C2=O)cc1` it was 52.8% (inactive).
For `N[C@H]1CN(C(=O)c2cc3cc(Br)c(F)c(F)c3[nH]2)C[C@@H]1O` the value was 93.6% (inactive); for `COc1ccc(/C=C\c2cc(OC)c(OC)c(OC)c2)cc1OC(=O)c1cccc(Cn2cc(CCOC(=O)c3cccc(Cn4nnc5c4C(=O)c4ccccc4C5=O)c3)nn2)c1`, 22.8% (inactive).
As to `N[C@@H]1CCN(C(=O)c2cc3cc(Cl)c(F)c(F)c3[nH]2)C1`, the growth was 90.5% (inactive).
For `CC(C)(C)Nc1c(-c2cccs2)nc2ncccn12` the value was 95% (inactive); for `O=C1/C(=C/c2ccccc2)Oc2ccc(O)c(I)c21`, 89.6% (inactive).
In the case of `COc1ccc(OC)c(/C=C2\Oc3cc(OCCCN4CCCC4)ccc3C2=O)c1` it was 82.9% (inactive); in that of `COc1ccc(S(=O)(=O)Nc2cc(/C=C\c3cc(OC)c(OC)c(OC)c3)cc(OC)c2OC)cc1`, 6.4% (active).
For `COc1ccc(/C=C2\Oc3cc(OCCCN4CCCC4)ccc3C2=O)cc1` the value was 85.5% (inactive); for `FC(F)(F)c1ccccc1-c1cn2c(ccc3ccccc32)n1`, 79.4% (inactive).
In the case of `Cc1nn(-c2ccc(Cl)cc2)c2ncnc(N/N=C/c3cccc([N+](=O)[O-])c3)c12`, the growth was 39% (inactive).
For `c1ccc(Nc2nc(Nc3ccccc3)nc(Nc3ccccc3)n2)cc1` the value was 79.7% (inactive).
In the case of `COc1ccc(-c2nc(N3CCCC3=O)sc2Br)cc1OC` it was 101% (inactive); in that of `NC1N=C(SCC(=O)N2CCN(c3cc4c(cc3F)c(=O)c(C(=O)O)cn4C3CC3)CC2)NC(=O)/C1=C/c1ccc(Cl)cc1` (centres undefined), 95.4% (inactive); in that of `Clc1ccc(-c2nc3ccccc3s2)cc1Cl`, 89% (inactive).
As for `O=C(NS(=O)(=O)c1ccc2ccccc2c1)n1cc(-c2ccncc2)c(-c2ccc(Cl)c(O)c2)n1`, the growth was 74.2% (inactive).
As to `O=C(O)/C=C/C(=O)c1ccc(Cl)cc1`, the growth was 106% (inactive).
With `CCCCN(CCCC)C(=O)CC`, the growth was 98.2% (inactive).
With `O=c1c2sc3ncccc3c2nnn1-c1ccccc1`, the growth is 98.7% (inactive).
Consider `COc1ccc(/C=C2\Oc3cc(OCCCN4CCCC4)ccc3C2=O)c(OC)c1`, for which the growth is 66.8% (inactive).
Take `CCCCN(CCCC)c1ccc(C(=N)c2ccc(N(CCCC)CCCC)cc2)cc1`: the growth is -94.4% (active).
For `CN1C(=O)N(C)C2C1NN=c1s/c(=C\C=C\c3ccccc3)c(=O)n12` (centres undefined) the value was 40.9% (inactive).

For the origin of these results see PubChem BioAssay (NCI).
